# An excerpt weighted towards active compounds, which were near 3.6% of everything screened.
# NTMT1 inhibitor: Primary qHTS for Inhibitors of N-terminal methyltransferase 1 (NTMT1): MTaseGlo Assay; N-terminal Xaa-Pro-Lys N-methyltransferase 1 (Homo sapiens), Q9BV86; NTMT1 MTase-Glo SAH luminescence, purified enzyme; Potency, µM (series often up to 114 µM), for the others: top-dose activity change, negative = inhibition, most hits filed as inhibitors; 2.5% of 59,000 active; AID 1645870, 2021;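 further: plate controls were DMSO vehicle for no effect and no enzyme for full effect; nearly all actives have a fitted effect of over 65% in size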
# GALC G270D up: A Novel Cell-Based Assay to Identify Small Molecules for B -Galactocerebrosidase; P54803; 145M-Twi-hGALC-G270D cells, HMU-beta-Gal fluorescence, 48 h; Potency, µM (doses to about 57.5 µM), hits mostly activators; 0.1% of 45,000 active; further: 0% is about no effect; nearly all actives have a fitted effect of over 65% in size
# Target sequence (P54803 whole entry G286D): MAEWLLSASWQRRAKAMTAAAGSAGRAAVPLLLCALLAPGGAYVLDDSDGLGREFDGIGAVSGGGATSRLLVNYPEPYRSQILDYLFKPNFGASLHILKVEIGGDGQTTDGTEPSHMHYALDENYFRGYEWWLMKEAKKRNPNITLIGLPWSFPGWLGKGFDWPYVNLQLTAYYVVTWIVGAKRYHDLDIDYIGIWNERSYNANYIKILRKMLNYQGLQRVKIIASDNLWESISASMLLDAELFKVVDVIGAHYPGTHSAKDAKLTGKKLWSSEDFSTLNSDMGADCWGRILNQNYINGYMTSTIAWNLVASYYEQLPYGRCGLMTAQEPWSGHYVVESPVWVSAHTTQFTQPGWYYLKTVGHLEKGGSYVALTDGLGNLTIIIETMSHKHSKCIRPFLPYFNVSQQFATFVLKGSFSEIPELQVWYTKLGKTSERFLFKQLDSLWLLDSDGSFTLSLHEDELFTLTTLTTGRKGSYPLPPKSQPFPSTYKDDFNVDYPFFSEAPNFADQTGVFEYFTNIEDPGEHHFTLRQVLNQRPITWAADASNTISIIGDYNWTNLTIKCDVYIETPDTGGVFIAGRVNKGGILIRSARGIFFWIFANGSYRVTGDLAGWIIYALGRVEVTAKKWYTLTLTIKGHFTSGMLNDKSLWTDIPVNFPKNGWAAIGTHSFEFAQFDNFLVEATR
#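 qHTS, 1536-well; 145M-Twi-hGALC-G270D cells (WT line also made) in DMEM/F12 + 10% FBS; compound incubation on live cells; HMU-β-gal 0.1 mM final, pH 5.2, NaTC; carbonate stop; fluorescence increase = enhanced residual activity.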
# S16 F2sN tox: Cell viability qHTS assay in S16 Pmp22-F2sN cells | Potency, µM (titrated, usually from 57.5 µM), for inactives: at the top dose activity change, negative = cytotoxicity, usual class: cytotoxic | AID 1508642, 2021 | 0.48% of 43,000 active | S16 Pmp22-F2sN Schwann cells viability, CellTiter-Glo, 24 h; further: on the % scale 0 is the no-effect control and ±100 the full control effect; nearly all actives have a fitted effect of over 65% in size
#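 Viability was measured by CellTiter-Glo luminescence (15 min, room temperature). This followed 24 h at 37 °C of compound exposure (23 nL pin transfer) in S16 Pmp22-F2sN Schwann cells, 500-1,000 per well.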
# PMP22 txn prim: Cell-based coincidence reporter assay to measure PMP22 gene transcription in S16 Pmp22-F2sN cells - Primary screen | Potency, µM (highest dose often 57.5 µM), without a hit: at the top dose activity change, negative = inhibition, hits mostly inhibitors | AID 1508649, 2021 | S16 Pmp22-F2sN Schwann cells (luciferase reporters placed in the Pmp22 gene), FLuc/NLuc coincidence luminescence, 24 h | 2% of 43,000 active; active means clear falling dose curves in both reporters; inconclusive means both reporters move, but less clearly or upward; inactive means either reporter flat; the % is the NLuc reporter signal; further: on the % scale 0 is the no-effect control and ±100 the full control effect
#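 Transcriptional readout in edited S16(c9) cells: two luciferases reported from the Pmp22 locus, measured in turn after 24 h compound incubation.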
# SKOV3 invasion: Primary qHTS assay for Inhibitors of ovarian cancer metastasis using an organotypic tumor microenvironment (TME) model; SKOV3ip1-GFP adhesion/invasion on 3D omental model, fluorescence; Potency, µM (series often up to 45.8 µM), for the others: top-dose activity change, negative = inhibition, most hits filed as inhibitors; 0.1% of 46,000 active;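 further: plate controls were DMSO wells for no effect and tomatine positive control wells for full effect; nearly all actives have a fitted effect of over 65% in size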
#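 A 3D layer of primary human omental fibroblasts, mesothelial cells, fibronectin and collagen I, grown 48 hr, received SKOV3ip1-GFP cells in serum-free medium plus compounds at 0.36-46 umol/L. After 2 hr RT and 16 hr 37 C, fixed adherent GFP cells were counted; normalized to DMSO and tomatine.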
# mTORC1 inh: Acumen qHTS Assay for Inhibitors of the mTORC1 Signaling Pathway in MEF (Tsc2-/-, p53-/-) Cells: Sytravon. Tsc2-/- p53-/- MEF, phospho-rpS6 immunofluorescence/PI, 24 h. Potency, µM (highest dose often 38.3 µM), without a hit: at the top dose activity change, negative = inhibition, most hits filed as inhibitors. 0.78% of 44,000 active. AID 493208, 2011;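 further: plate controls were DMSO for no effect and rapamycin for full effect; nearly all actives have a fitted effect of over 50% in size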
#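 Read-out: phospho-S6 Alexa-488 intensity over PI intensity per well, scored as % active cells using thresholds from rapamycin (7.5 nM) and DMSO controls. Tsc2-/-, p53-/- MEFs exposed to compound for 24 h; PI cell count recorded as viability.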
# The depositor's hits bear a star; i = inactive; ? = inconclusive; / = not tested or not shown; ! = not active in a repeat; [ ] = dose if it differs, or a comment. Unless noted, the call rests on the fitted dose curve; in most records, active means well fitted curve in the direction sought with a large enough effect; inconclusive means small, poorly fitted or top-dose-only effect, or another doubt; inactive means no such curve, though single readings can be large; an effect the other way counts as inactive or inconclusive. Potency means the concentration at half of the fitted maximal effect.
SMILES,NTMT1 inhibitor,GALC G270D up,S16 F2sN tox,PMP22 txn prim,SKOV3 invasion,mTORC1 inh
CCc1cncnc1N1CCN(Cc2nc3ccc(C(F)(F)F)cc3[nH]2)CC1,8%[57.5 µM],/,/,/,-14%,/
CCN1CCOC(=O)C1CC(=O)Nc1cc(C)cc(C)c1 (stereo not given),1%,i,?,?,0%,10µM*
CC(C)c1onc(-c2c(Cl)cccc2Cl)c1COc1ccc(C=Cc2cccc(C(=O)O)c2)c(Cl)c1,17µM*,/,/,/,26%,/
CCCCNC(=O)CSc1c2c(nc3ccc(Cl)cc13)CCCC2,-16%,i,40µM*,?,3%,?
COc1ccc(Nc2ncnc3sc4c(c23)CCCC4)cc1,22µM*,i,-6%,?,2%,7%
COc1ccc(-c2noc(CSc3nnc(C)n3-c3ccc(C)cc3)n2)cc1,12%,i,?,?,1%,-15%
CCOc1ccc(-n2nc3ccc(NC(=O)COc4ccccc4)cc3n2)cc1,?,i,-7%,-4%,10%,3%
O=c1c(O)c(-c2cc(O)c(O)c(O)c2)oc2cc(O)cc(O)c12,28µM*!,/,/,/,4%,/
Nc1c(C(=O)NCc2ccccc2)nnn1Cc1cccc(Br)c1,-16%,i,?,3µM*,i,-22%
O=[N+]([O-])c1ccccc1S(=O)(=O)N1CCN(S(=O)(=O)c2ccc3c(c2)OCCO3)CC1,-2%,/,/,/,/,/
C[C@@H](O[C@H]1OCCN(Cc2n[nH]c(=O)[nH]2)[C@@H]1c1ccc(F)cc1)c1cc(C(F)(F)F)cc(C(F)(F)F)c1,-1%[57.5 µM],/,/,/,-12%,/
CC(=O)OC1C(OC(=O)c2ccccc2)C2C(=C(C)CCC2(C)C)C23CCC(C)(C2)C(=O)CC13 (stereo not given),7%[29.8 µM],/,/,/,/,/
CCCc1ccc(OCC(=O)Nc2sc3c(c2C(=O)OC)CCCCC3)cc1,89µM*,i,1%,-5%,i,2%
COc1ccccc1NC(=O)c1sc2nc3c(cc2c1N)CCCCCC3,8%,11µM*,12%,-26%,-17%,-17%
Cc1cc(Nc2cccc(C(F)(F)F)c2)nc2ccc(NC(=O)c3cccnc3)cc12,3%,i,?,?,11µM*,?
CCc1cc(/C(C)=N/OCc2ccc(C3CCCCC3)c(C(F)(F)F)c2)ccc1CN1CC(C(=O)O)C1,-6%,/,/,/,/,/
Cc1cnc(-c2ccccc2C(F)F)nc1NCc1ccc(-n2ccnn2)cc1,0%,/,/,/,/,/
C=C1c2cccc(O)c2C(O)=C2C(=O)[C@@]3(O)C(O)=C(C(N)=O)C(=O)[C@@H](N(C)C)[C@@H]3[C@@H](O)[C@H]12,13µM*,/,/,/,-4%,/

# Assay outcomes deposited in PubChem by National Center for Advancing Translational Sciences (NCATS).
